Screens as filed in PubChem.
Tau FP inhib – tau fibrillization inhibition (FP); 0.39% of 280,000 active; Potency, µM (top dose mostly 57.7 µM), for inactives: top-dose activity, negative = inhibition, hits mostly inhibitors; P10636; K18 P301L tau heparin fibrillization, Alexa594 FP, 6 h; note: nearly all actives have a fitted effect of over 55% in size
Target sequence (P10636 561-689 P618L limits assumed): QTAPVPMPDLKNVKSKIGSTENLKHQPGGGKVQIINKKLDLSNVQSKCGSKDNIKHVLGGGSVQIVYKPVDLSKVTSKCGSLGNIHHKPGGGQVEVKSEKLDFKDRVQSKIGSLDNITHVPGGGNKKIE
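FP of Alexa 594-tau after heparin (20 uM) induction. Substrate: human K18 P301L, 15 uM unlabeled, 0.24 uM labeled. Buffer 100 mM sodium acetate pH 7. 6 hr, 37 C.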
RORgamma inh – ROR gamma (mouse) transcription inhibition; P51450; AID 2551; Drosophila S2 Gal4-RORgamma UAS-luciferase reporter, 20 h; 5.4% of 310,000 active; Potency, µM (series often up to 53.6 µM), for the others: at the highest dose activity change, negative = inhibition, usual class: inhibitors; note: nearly all actives have a fitted effect of over 60% in size
Target sequence (P51450 whole entry, looked up, the tested form may be a part): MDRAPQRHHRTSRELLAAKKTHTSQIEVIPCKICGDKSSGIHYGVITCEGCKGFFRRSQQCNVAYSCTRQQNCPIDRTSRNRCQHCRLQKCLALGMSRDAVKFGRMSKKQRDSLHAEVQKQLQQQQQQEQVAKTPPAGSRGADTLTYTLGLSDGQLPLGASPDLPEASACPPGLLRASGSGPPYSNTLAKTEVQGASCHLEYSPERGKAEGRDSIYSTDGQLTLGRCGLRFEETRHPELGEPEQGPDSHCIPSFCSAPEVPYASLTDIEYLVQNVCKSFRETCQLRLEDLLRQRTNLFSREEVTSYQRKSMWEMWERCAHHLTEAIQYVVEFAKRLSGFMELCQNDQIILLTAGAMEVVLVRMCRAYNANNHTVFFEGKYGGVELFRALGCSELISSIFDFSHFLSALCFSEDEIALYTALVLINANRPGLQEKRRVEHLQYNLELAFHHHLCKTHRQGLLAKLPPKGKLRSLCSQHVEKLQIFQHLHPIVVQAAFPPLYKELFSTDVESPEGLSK
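A Gal4/UAS one-hybrid system in insect cells: metallothionein-promoter Gal4–ROR gamma fusion plus Photinus luciferase reporter. Copper sulfate 700 uM final, 20 hr ambient incubation, luminescent detection after 10 min with reagent.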
Tau ThT inhib – inhibitors of human tau fibril formation, thioflavin T binding; P10636; recombinant tau K18 P301L, heparin-induced fibrillization, ThT fluorescence; Potency, µM (titrated, usually from 57.4 µM), for the others: at the top dose activity, negative = inhibition, usual class: inhibitors; 2.1% of 270,000 active; AID 1460; note: nearly all actives have a fitted effect of over 55% in size
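Fibril formation assay: tau K18 P301L at 15 uM with trace Alexa 594 label, heparin inducer 20 uM, pH 7 sodium acetate buffer, 37 C for 6 hr; endpoint ThT signal.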
Tau fluor cs – counter-screen for tau fibril formation inhibitors; tau K18 P301L Alexa594 fluorescence, heparin fibrillization; Potency, µM (highest dose often 57.7 µM), for inactives: at the highest dose activity change, negative = decrease; 0.93% of 280,000 active; AID 1463; note: nearly all actives have a fitted effect of over 55% in size
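Human tau K18 P301L (15 uM unlabeled, 0.24 uM Alexa 594-labeled) in 100 mM sodium acetate pH 7 with 20 uM heparin, 6 hr at 37 C. ThT 30 uM added, 1 hr ambient; Alexa 594 FP and total fluorescence read at 555/632 nm.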
VP16 counter – counter-screen for ROR gamma inhibitors: Gal4-VP16 reporter | Drosophila S2 Gal4-VP16 UAS-luciferase, luminescence, 20 h | Potency, µM (highest dose often 53.6 µM), without a hit: top-dose activity, negative = inhibition, actives largely listed as inhibitors | 3.5% of 310,000 active | AID 2546;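 note: Gal4-VP16 expression switched on by copper sulfate through the metallothionein promoter; nearly all actives have a fitted effect of over 50% in size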
An asterisk follows results filed as active; [ ] = remark or other dose. This is a sample that favours compounds with a hit; in the whole collection about 7.3% have one here. Calls come from the whole dose curve; as a rule, active = well fitted curve in the direction sought with a large enough effect; inconclusive = small, poorly fitted or top-dose-only effect, or another doubt; inactive = no such curve, though single readings can be large; an effect the other way counts as inactive or inconclusive. % is set by controls: 0 for no effect and ±100 for the full control effect; potency is the fitted concentration of half-maximal effect.

`CNC(=O)[C@H](C)[C@H]1C[C@]1(C)[C@H](NC(=O)OCc1ccccc1)c1ccccc1` gave Tau FP inhib -3.5%, RORgamma inh -0.6%, Tau ThT inhib -11.3%, Tau fluor cs -8.7% and VP16 counter 3.7%.
`CCOc1cc(S(=O)(=O)NCc2ccncc2)ccc1Cl` gave Tau FP inhib -3.8%, RORgamma inh 2µM*, Tau ThT inhib -10.7%, Tau fluor cs -5.5% and VP16 counter 1.12µM*.
`COc1cc(OC)c(NC(=O)c2ccc3c(c2)N(Cc2ccc(C)cc2)CCS3)cc1Cl` gave Tau FP inhib 14.1%, Tau ThT inhib -4.6% and Tau fluor cs inconclusive.
For Clc1ccc(CNC2CCCC2)c(Cl)c1 the results were Tau FP inhib -2.9%, RORgamma inh 4.8%, Tau ThT inhib 1.4%, Tau fluor cs -2.4% and VP16 counter -1.1%.
O=C(Nc1cccnc1)c1cn(-c2ccccc2)nc1-c1cccs1 was read as Tau FP inhib 28.2µM*, RORgamma inh inconclusive, Tau ThT inhib 7.4%, Tau fluor cs 17.8µM*[quencher] and VP16 counter 4.2%.
`CC(C)Oc1ccc(CC(=O)NNC(=S)Nc2ccccc2)cc1` gave Tau FP inhib -3.1%, RORgamma inh inconclusive, Tau ThT inhib -4.9%, Tau fluor cs -11.9% and VP16 counter -9.6%.
`O=c1[nH]c(/C(Cl)=C/c2cccc(F)c2)nc2cc(C(F)(F)F)ccc12` gave Tau FP inhib 1.8%, RORgamma inh -1.3%, Tau ThT inhib 6.4%, Tau fluor cs -4.3% and VP16 counter 11.0%.
Screening O=c1[nH]cnc2scc(-c3ccc(Br)cc3)c12 returned Tau FP inhib -1.8%, RORgamma inh -7.4%, Tau ThT inhib -11.1%, Tau fluor cs 0.2% and VP16 counter 2.5%.
Screening COC(=O)C1=C(C(=O)OC)[C@@H]2Nc3ccccc3[C@@]23C[C@@H](C(=O)OC)N(S(=O)(=O)c2ccc(Br)cc2)C3=N1 returned Tau FP inhib 1.5%[11.6 µM], Tau ThT inhib -2.4%[11.5 µM] and Tau fluor cs -18.1%[11.6 µM].
CC(C)(C)OC(=O)NN1CC(=O)N2Cc3[nH]c4ccccc4c3C[C@H]2C1=O was read as RORgamma inh -3.7% and VP16 counter -11.2%.
c1ccn2cc(-c3ccc4c(c3)OCCO4)nc2c1 was read as Tau FP inhib -1.1%, RORgamma inh 3.55µM*, Tau ThT inhib inconclusive, Tau fluor cs -8.1% and VP16 counter inconclusive.
For CCOc1ccccc1Nc1sc(C(=O)c2ccc(Cl)cc2)c(N)c1C(=O)NCCc1ccccc1 the results were Tau FP inhib -10.3%, Tau ThT inhib inconclusive and Tau fluor cs -29.6%.
O=C(CSc1ccccc1)NC1CCCCCC1 was read as RORgamma inh inconclusive and VP16 counter 14.7%.
`Cc1cc(C(=O)N/N=C/c2c(C)[nH]c3ccccc23)n[nH]1` gave Tau FP inhib inconclusive, RORgamma inh -1.7%, Tau fluor cs inconclusive and VP16 counter 7.2%.
For Cc1ccc2c(c1)Sc1c(ccc3ccccc13)N2 the results were Tau FP inhib 0.4%, RORgamma inh -41.8%, Tau ThT inhib 3.16µM*, Tau fluor cs 14.1µM*[quencher] and VP16 counter -22.2%.
Screening O=C(Cc1cccc2ccccc12)N/N=C/c1ccc2cccc(O)c2n1 returned Tau FP inhib -10.8%, RORgamma inh 12.6µM*, Tau fluor cs inconclusive and VP16 counter inconclusive.
Screening Cc1cccc(-n2cc(CN3CCN(Cc4nccn4C)CC3)c(-c3cccc(F)c3)n2)c1 returned Tau FP inhib -4.4%, RORgamma inh 11.2µM*, Tau ThT inhib -13.6%, Tau fluor cs -5.5% and VP16 counter inconclusive.
`Cc1cc(NS(=O)(=O)c2ccc(Nc3nc(-c4sc(N)nc4C)cs3)cc2)no1` gave Tau FP inhib inconclusive, RORgamma inh -7.1%, Tau ThT inhib 20µM*, Tau fluor cs inconclusive and VP16 counter -9.8%.
Screening CCc1ccc(NC(=O)c2sc3nc(C)c(C(=O)Nc4ccc(C)cc4C)c(-c4ccco4)c3c2N)cc1 returned Tau FP inhib -0.5%, Tau ThT inhib inconclusive and Tau fluor cs -10.4%.
Screening CCN(CC)CCOC(=O)c1ccc(NC(=O)CCCN2C(=O)S/C(=C/c3ccc(OC)cc3)C2=S)cc1 returned RORgamma inh 1µM* and VP16 counter 1.58µM*.
Screening O=C(N/N=C\c1ccc(O)c([N+](=O)[O-])c1)c1ccccc1-n1cccc1 returned Tau FP inhib 4.6%, RORgamma inh 36.0%, Tau ThT inhib inconclusive, Tau fluor cs 4.4% and VP16 counter -8.8%.
Screening CC(C)(C)C(=O)Nc1cc2nn(-c3ccccc3)nc2cc1Cl returned Tau FP inhib -7.0%, RORgamma inh 0.631µM*, Tau ThT inhib -7.4%, Tau fluor cs -18.6% and VP16 counter 3.55µM*.
For Clc1ccc(-c2ccc(C=Nc3ccc(N4CCOCC4)cc3)o2)c(Cl)c1 the results were Tau FP inhib -0.6%, RORgamma inh -22.0%, Tau ThT inhib inconclusive, Tau fluor cs -0.9% and VP16 counter 2.7%.
For O=C(Nc1ccccc1N1CCN(C(=O)c2ccccc2)CC1)c1ccc([N+](=O)[O-])o1 the results were RORgamma inh 5.62µM* and VP16 counter inconclusive.
Screening O=C(NC(=S)Nc1ccccc1N1CCOCC1)c1ccc(-c2ccccc2F)o1 returned Tau FP inhib 1.8%, RORgamma inh 2.82µM*, Tau fluor cs inconclusive and VP16 counter -8.7%.
For Cc1cc(Nc2ccc(C(C)C)cc2)n2ncnc2n1 the results were Tau FP inhib -1.9%, RORgamma inh inconclusive, Tau ThT inhib -6.8%, Tau fluor cs -10.6% and VP16 counter inconclusive.
`CC(=O)Nc1nc2cc3c(cc2s1)OCO3` gave Tau FP inhib 7.6%, RORgamma inh 22.0%, Tau ThT inhib -4.7%, Tau fluor cs 5.2% and VP16 counter -0.5%.
For O=C(/C=C/c1ccc(F)cc1)NC(=S)NC1CCCCC1 the results were Tau FP inhib 2.4%, RORgamma inh inconclusive, Tau fluor cs -23.9% and VP16 counter -5.3%.
COc1cccc(OC)c1C(=O)Nc1sc2c(c1C(N)=O)CCN(Cc1ccccc1)C2 was read as RORgamma inh 14.4% and VP16 counter -6.3%.
Screening COc1ccc(-n2cc(-c3ccccc3)[nH]c2=S)cc1 returned Tau FP inhib 0.3%, RORgamma inh 2.24µM*, Tau ThT inhib -17.3%, Tau fluor cs -22.8% and VP16 counter 3.55µM*.
`C=CCN1CC(C(=O)N(CCCN(C)C)C(=O)NCC)CC2c3cccc4[nH]cc(c34)CC21` (configuration not stated) gave RORgamma inh -2.6% and VP16 counter 2.1%.
CC1CCN(Cc2c(C(=O)N/N=C/c3cc(Cl)ccc3O)nnn2-c2nonc2N)CC1 was read as RORgamma inh 3.55µM* and VP16 counter 4.47µM*.
Screening O=C(/C=C/c1ccc(O)cc1)c1ccccc1 returned Tau FP inhib 15.4%, RORgamma inh inconclusive, Tau ThT inhib -18.9%, Tau fluor cs -3.0% and VP16 counter -18.4%.
